Laboratory results as given in PubChem BioAssay AID485297 (National Center for Advancing Translational Sciences (NCATS), 2010).
Out of some 320,000 compounds screened, about 9,100 (2.8%) were called active. Entries that show only a call come without a potency. Roughly 3% stayed inconclusive and do not appear here. Calls follow the shape of the dose curve; as a rule, active = well fitted activation curve with a large enough effect; inconclusive = small, poorly fitted or top-dose-only effect; inactive = no such curve, though single readings can be large or run the other way. The full list was thinned out, with actives kept by preference.

Experiment: qHTS Assay for Rab9 Promoter Activators; also: nearly all actives have a fitted effect of over 60% in size
Conditions: Huh7 Rab9 promoter-luciferase reporter, luminescence, 24 h; series mostly up to 9.22 µM
Procedure, shortened: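 Huh7 reporter line, Rab9 promoter upstream of luciferase. Compound exposure 24 h at 37 °C in reduced-serum medium with 10% FBS. Read-out: luminescence.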
Potency is read from the fitted curve at half-maximal effect.

SMILES | Potency | activation, negative = inhibition
COc1ccc(Br)cc1C(=O)NC(=S)Nc1cc(-c2nc3ccccc3[nH]2)ccc1C | inactive | 
Cc1cccc(N(Cc2ccccc2)C(=O)c2ccccc2F)c1 | inactive | 
COC(=O)c1ccc(NCC(=O)N2CCCCCC2)cc1 | inactive | 
O=C(C1CC(=O)N(C2CCCC2)C1)N1CCN(c2cccc(C(F)(F)F)c2)CC1 (configuration not stated) | inactive | 
O=C(O)c1ccc(N=NN2CCOCC2)cc1 | inactive | 
CCOc1ccc(NC(=O)COC(=O)C2CCC(=O)N2)c([N+](=O)[O-])c1 (configuration not stated) | inactive | 
Nc1nc(SCC(=O)Nc2ccc(Cl)c([N+](=O)[O-])c2)n[nH]1 | inactive | 
N#Cc1ccc(OCC(=O)NC(=O)NC2CCS(=O)(=O)C2)cc1 (configuration not stated) | inactive | 
O=C(NCCCN1CCOCC1)c1cc(-c2cccc(O)c2)on1 | inactive | 
O=C(Nc1cc(C(F)(F)F)ccc1Cl)C(=O)N1CCCCC1 | inactive | 
CN(C(=O)Cn1nnc(-c2ccc(F)cc2)n1)C1CCS(=O)(=O)C1 (configuration not stated) | inactive | 
COc1cccc(C(=O)Nc2ccc(N3CCCC3)cc2)c1 | 1120 nM (active) | 
O=C(CNC(=O)c1ccccc1)NCC(=O)OCC(=O)c1ccccc1 | inactive | 
Cc1nnc(NC(=O)/C=C/c2ccco2)s1 | inactive | 
CCCN(C(=O)c1nc2nccc(C)n2n1)c1c(N)n(Cc2ccccc2)c(=O)[nH]c1=O | inactive | 
Cc1csc(NC(=O)C2=COCCO2)n1 | 3550 nM (active) | 
COc1ccc([C@H]2CC(=O)C=C(/C=C/c3ccccc3)C2)cc1 | inactive | 
Cc1[nH]n(C(N)=S)c(=O)c1N=Nc1ccc(Cl)cc1Cl | 3980 nM (active) | 
Cc1ccc(NNC(=O)c2cccs2)cc1Cl | inactive | 
CCN(c1ccccc1)S(=O)(=O)c1ccc(OCC(=O)N2CCCC2)cc1 | inactive | 
CN(Cc1ccccc1)C(=O)CSc1nc2ccccc2[nH]1 | inactive | 
CCOC(=O)c1c(NC(=O)CN2C(=O)NC3(CCC(C)CC3)C2=O)sc(C)c1CC (configuration not stated) | inactive | 

SMILES | Potency | activation, negative = inhibition
CCOC(=O)N1CCC(NC(=O)CCc2ccccc2)CC1 | inactive | 
Nc1ccc(-c2nnc(-c3ccc(-c4ccccc4)cc3)o2)cc1 | 2510 nM (active) | 
CC1CC(C)CN(C(=O)COC(=O)c2ccc3ncsc3c2)C1 (configuration not stated) | inactive | 
C=CCNc1nc(N)c(C(=C(C#N)C#N)c2ccccc2)s1 | inactive | 
CN(CCOc1ccccc1)C(=O)c1cc(COc2c(F)cccc2F)on1 | inactive | 
O=C(OCC(=O)N1CCCC1)c1ccc(Cl)nc1 | inactive | 
COc1ccc2c(c1)[C@H]1[C@H](CO2)[C@H](c2ccccc2)[C@]2(C)C(=O)Nc3cc(F)c(F)cc3C(=O)N12 | inactive | 
CC(C)Cn1c(N)c(C(=O)COC(=O)C2CCCN2C(=O)c2cccs2)c(=O)n(C)c1=O (configuration not stated) | inactive | 
O=C(CN1CCN(S(=O)(=O)/C=C/c2ccccc2)CC1)Nc1ccc(N2CCOCC2)cc1 | inactive | 
CC(C)Cc1nnc(NC(=O)CCNC(=O)c2ccccc2Cl)s1 | inactive | 
COc1ccc(C2Nc3ccccc3C(=O)N2c2ccc(Cl)cc2)cc1Cn1cc([N+](=O)[O-])cn1 (configuration not stated) | 2000 nM (active) | 
CCN(C(=O)COC(=O)c1c(C)nn(-c2ccccc2)c1Cl)c1c(N)n(Cc2ccccc2)c(=O)[nH]c1=O | inactive | 
COc1cccc(OCCOc2cccc(/C=N/n3cnnc3)c2)c1 | 2820 nM (active) | 
O=C(c1cnn(-c2ccc(Cl)cc2)c1)c1ccccc1O | 3550 nM (active) | 
Cc1ccc(C(=O)NNC(=O)c2cccs2)cc1 | 2820 nM (active) | 
O=Cc1ccc(Oc2cccc(C(F)(F)F)c2)nc1 | inactive | 
Cc1ccc(S(=O)(=O)N2CCCCC2)cc1NC(=O)c1cccnc1 | inactive | 
Cc1nc(/N=C(\N)NC(=O)NC2CCCCC2)nc2ccccc12 | inactive | 
Cc1ccc(F)c(NC(=O)CCOc2ccccc2C)c1 | inactive | 
O=C(O[C@H]1[C@H](Cc2ccccc2)NS(=O)(=O)[C@H]2C[C@@H]3C=C[C@]12O3)c1ccc([N+](=O)[O-])cc1 | inactive | 
Cc1ccc(S(=O)(=O)N2CCN(C(=O)N3CCOCC3)CC2)c(C)c1 | inactive | 
Cc1ccc(-c2nnc(-n3nnc4ccccc43)c3ccccc23)cc1 | inactive | 

SMILES | Potency | activation, negative = inhibition
CC(=O)NS(=O)(=O)c1ccc(NC(=O)C2C3C=CC(C3)C2C(=O)O)cc1 (configuration not stated) | inactive | 
CC(CCc1ccccc1)NC(=O)c1cnc(Cl)c(Cl)c1 (configuration not stated) |  | -1.69% [at 1.84 µM] (inactive)
CCCN(CC(=O)NC(=O)NC1CCCCC1)CC(=O)Nc1cc(Cl)ccc1Cl | inactive | 
CCCCC[C@H]1CN(C2CCCCC2)C(=O)[C@@H]1CC(=O)NCc1ccc(OC)cc1 | inactive | 
CCc1noc(C)c1C(=O)Nc1nc2ccc(OC)cc2s1 | inactive | 
O=C(CCN1c2ccccc2Sc2ccccc21)Nc1ccccc1 | inactive | 
CCCCc1ccc(NC(=S)NCCCN2CCOCC2)cc1 | inactive | 
CC(C)n1c(COc2ccccc2)nc2ccccc21 | inactive | 
O=C(NNC(=O)c1ccco1)Nc1ccccc1 | inactive | 
O=C(/C(=C/c1cccc(Cl)c1)c1nc2ccccc2[nH]1)c1ccccc1 | inactive | 
COc1ccccc1-c1nc(SC)n[nH]1 | inactive | 
O=C(CCNC(=O)c1ccccc1)Nc1nc2ccccc2s1 | inactive | 
Cc1cc2c(=O)n(C)c(SCC(=O)c3cc4ccccc4o3)nc2s1 | inactive | 
O=C(c1ccncc1)N1CCN(c2ccc3ccccc3n2)CC1 | inactive | 
CC(=O)c1cccc(S(=O)(=O)N2CCC(n3nnc4cc(F)ccc43)CC2)c1 | inactive | 
O=C(Nc1ccc2ccccc2c1)/C(=C\c1ccc2c(c1)OCO2)NC(=O)c1ccco1 | inactive | 
O=C(NCCc1nnc2ccc(SCC(=O)N3CCOCC3)nn12)c1ccccc1 | inactive | 
CC(=O)NC12CC3CC(C1)CC(C(=O)N1CCN(S(=O)(=O)c4cccs4)CC1)(C3)C2 | inactive | 
O=C(Nc1ccc2c(c1)OCCO2)C1CCCN(c2ncccn2)C1 (configuration not stated) | 316 nM (active) | 
O=C(Nc1ccc([N+](=O)[O-])cc1)OCCc1ccccn1 | 3550 nM (active) | 
Cc1cccc(-c2noc(CCC(=O)NC3CCCC3)n2)c1 | inactive | 
CCCCNC(=O)Cn1nc(C)c(S(=O)(=O)N2CCOCC2)c1C | inactive | 

SMILES | Potency | activation, negative = inhibition
COc1ccc(-c2nc3ccccc3c(=O)n2CCc2ccc(O)cc2)cc1 | inactive | 
c1cnc(N2CCN(c3ccc4ccccc4n3)CC2)nc1 | 3160 nM (active) | 
CN1CCC(N(C)S(=O)(=O)c2ccc(NC(=O)c3cccc(C#N)c3)cc2)CC1 | inactive | 
CC1CN/C(=C\C(=O)c2ccc(Br)cc2)C(=O)N1 (configuration not stated) | 501 nM (active) | 
C=CCn1c(SCC(=O)Nc2ccc(NC(C)=O)cc2)nc2sc(C)c(C)c2c1=O | inactive | 
CCN(CC)S(=O)(=O)c1cc(C(=O)Nc2ccccn2)ccc1C | 1780 nM (active) | 
CCOc1c(Nc2cccc(Cl)c2)c(=O)c1=O | inactive | 
S=C(NCc1ccc(Cl)cc1)NC1CCCCC1 | inactive | 
NNC(=O)c1ccc(Cl)cc1Cl | inactive | 
Cc1cccc(NC(=O)c2ccc3nsnc3c2)c1C | inactive | 
O=C1C=C(c2cccc(Br)c2)C[C@@H](c2ccc(F)cc2)C1 | inactive | 
O=C(O)c1ccc(N/N=C/c2cn(-c3ccccc3)nc2-c2cccs2)cc1 | 447 nM (active) | 
COc1ccc(NC(=S)N2CCCC(CO)C2)c(OC)c1 (configuration not stated) | inactive | 
COC(=O)c1sc(NC(=O)c2csc3c2CCCC3)nc1C | 3980 nM (active) | 
CCc1cccc(C)c1NC(=O)COC(=O)CC1CCCC1 | inactive | 
Cc1occc1C(=O)Nc1nnc(-c2ccncc2)s1 | inactive | 
CCc1ccccc1S(=O)(=O)Cc1ccc(C(=O)NCCc2ccccc2)o1 | inactive | 
CC(=O)Nc1ccc(NC(=O)C(NS(=O)(=O)c2ccc3c(c2)OCCO3)C(C)C)cc1 (configuration not stated) | inactive | 
C=CCn1c(C)cc(C2=NNC(=NCC)SC2)c1C | inactive | 
O=C(CNC(=O)c1ccccc1F)c1ccc(Br)cc1 | 1260 nM (active) | 
c1ccc(-n2ncc3c(N4CCCC4)ncnc32)cc1 | 501 nM (active) | 
O=S(=O)(Nc1ccc(-n2cnnn2)cc1)c1ccc(Cl)cc1 | inactive | 

SMILES | Potency | activation, negative = inhibition
COc1ccccc1-c1cc(C(=O)N2CCCCC2)no1 | 3550 nM (active) | 
NC1CCN(O)C1=O (configuration not stated) | inactive | 
COc1ccccc1Nc1nnc(SC(C)C(=O)NC2CC2)s1 (configuration not stated) | inactive | 
COc1ccc(F)cc1C(=O)COC(=O)c1n[nH]c(=O)c2ccccc12 | inactive | 
CN1CCCC(OC(=O)COc2ccc(Br)cc2)C1 (configuration not stated) | inactive | 
COc1ccc([N+](=O)[O-])cc1NC(=O)CCc1ccccc1 | inactive | 
CC(NCC(=O)Nc1ccccc1C(=O)NC1CC1)c1ccccc1Cl (configuration not stated) | inactive | 
O=C(CSc1nnc(COc2ccc(Cl)cc2)n1Cc1ccco1)N1CCNC1=O | inactive | 
Cc1ccc(S(=O)(=O)CC(=O)Nc2nnc(C)s2)cc1 | inactive | 
Cc1ccc(C)c(NC(=O)CN(C)C(=O)c2ccc3ncsc3c2)c1 | inactive | 
N#Cc1ccc(C(=O)OCC(=O)NC(=O)NC2CCCCC2)cc1 | inactive | 
COc1ccccc1C(CNC(=O)c1cccc(S(=O)(=O)Nc2ccc(F)cc2)c1)N(C)C (configuration not stated) | inactive | 
Cc1ccc(C(=O)CSc2nc3ccccc3c(=O)n2N)o1 | 3550 nM (active) | 
CCc1c(C)nc2cc(C)[nH]n2c1=O | inactive | 
Cc1ccnc(Nc2nc3ccccc3s2)n1 | 1410 nM (active) | 
O=C(N/N=C/c1ccc([N+](=O)[O-])cc1)C(=O)N1CCCC1 | inactive | 
CCOc1ccccc1NC(=O)NC1CCCCCCC1 | inactive | 
CCOc1ccc(C(=O)Nc2ccc(S(=O)(=O)Nc3cc(C)on3)cc2)cc1 | inactive | 
COc1cccc(/C=C/c2ccc3ccccc3n2)c1OC(C)=O | 447 nM (active) | 
